High-throughput results from PubChem BioAssay.
S1P3 antag: S1P3 receptor antagonists, primary screen, cell-based; Sphingosine 1-phosphate receptor 3 (Homo sapiens), Q99500; CHO S1P3 NFAT-BLA reporter, FRET fluorescence, antagonist mode; inhibition, % at 4.98 µM; 170,000 compounds, 0.27% hits;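 active means inhibition above the plate cutoff, the mean inhibition of test wells on that plate plus 3 SD, cut at about 28% in these data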;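 further: cells challenged with S1P at its EC80 of 0.8 µM; blue over green emission ratio from cleaved BLA substrate after 4 h stimulation; 0% = S1P-stimulated wells and 100% = unstimulated DMSO-only wells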
Target sequence (Q99500 whole entry, looked up): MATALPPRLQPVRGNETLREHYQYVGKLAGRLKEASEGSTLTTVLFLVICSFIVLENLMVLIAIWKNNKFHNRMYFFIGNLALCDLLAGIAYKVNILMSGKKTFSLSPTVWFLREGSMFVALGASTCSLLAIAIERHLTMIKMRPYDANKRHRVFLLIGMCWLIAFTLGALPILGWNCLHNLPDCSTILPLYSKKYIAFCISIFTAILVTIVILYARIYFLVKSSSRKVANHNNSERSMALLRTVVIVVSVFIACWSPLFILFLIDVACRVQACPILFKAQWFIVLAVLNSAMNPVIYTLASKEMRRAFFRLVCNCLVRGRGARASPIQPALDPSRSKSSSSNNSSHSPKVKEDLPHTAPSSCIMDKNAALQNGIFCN
S1P4 antag: S1P4 receptor antagonists, primary screen, cell-based; Sphingosine 1-phosphate receptor 4 (Homo sapiens), O95977; S1P4-expressing cells, antagonist mode, reporter read-out; inhibition, % at 4.98 µM; 220,000 compounds, 0.26% hits; in the data active means inhibition above about 29%;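 further: 0% = wells stimulated with agonist and 100% = vehicle wells without agonist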
EP2 modulator: EP2 receptor modulators, cAMP readout, primary screen, cell-based, HTRF cAMP, PGE2 stimulation | AID 940, 2007 | 260,000 compounds, 0.83% hits | Prostaglandin E2 receptor EP2 subtype (Homo sapiens), P43116 | EP2-expressing cells, cAMP HTRF FRET, PGE2 co-stimulation | induction, % at 25 µM;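 active means compounds whose cAMP rise, as percent of the full-agonist control response, exceeds 60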;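 further: rat C6 glioma line stably carrying human EP2 under a CMV promoter; the protocol text gives 20 µM as final concentration; 100% = response of wells given 1 µM PGE2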
INS promoter inh: inhibitors of insulin promoter-driven GFP, primary screen, imaging, TRM-6 cells (human fetal islet line), eGFP reporter, cell count; reporter expression induced with tamoxifen; inhibition, % at 2 µM; AID 1273, 2008; 130,000 compounds, 0.9% hits;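 active means inhibition above the mean plus 3 SD, with well images judged a real hit on visual review, cut at about 60% in these data, passing the limit was not always enough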
S1P4 ag: S1P4 receptor agonists, primary screen, cell-based | Sphingosine 1-phosphate receptor 4 (Homo sapiens), O95977 | 220,000 compounds, 0.35% hits | AID 1509, 2009 | S1P4-expressing cell line, agonist reporter assay | activation, % at 4.98 µM; in the data active means activation above about 11%;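 further: 0% = DMSO vehicle and 100% = reference agonist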
PGE2 EP2 inh: human EP2 receptor antagonists, primary screen, TR-FRET cAMP, C6 glioma cells; AID 1422, 2008; C6 glioma cells expressing human EP2; cells stimulated with saturating PGE2; 260,000 compounds, 0.52% hits; inhibition, % at 25 µM;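 active means percent inhibition above 40 after rounding to a whole number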;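 further: rat C6 glioma host cells with rolipram phosphodiesterase inhibitor present; the protocol text gives 20 µM as final concentration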
Starred values were filed as active, the others as inactive; ! = a repeat was not active. The list is not random: actives were taken first. Their share in the collection is about 2.4%.

CC(=O)c1c(OC(=O)c2ccccc2Cl)c2ccccc2n1C was read as EP2 modulator 30 and PGE2 EP2 inh 5.
`COc1cc(C2SCCCCCCCCCCSC(c3ccc(O)c(OC)c3)SCCCCCCCCCCS2)ccc1O` (stereo unspecified) gave EP2 modulator 14 and PGE2 EP2 inh 41*.
`COc1ccc(C)cc1NC(=O)CSc1nnc(CC(=O)Nc2ccccc2C)n1C` gave S1P4 antag -26, EP2 modulator 24, INS promoter inh 67*, S1P4 ag 1 and PGE2 EP2 inh 7.
CCc1nccn1CC(=O)Nc1ccc(Oc2ccc3c(c2)OCO3)cc1 was read as EP2 modulator -93 and PGE2 EP2 inh 2.
Screening COc1ccc(/C(O)=C2/C(=O)C(=O)N(CCN(C)C)C2c2cccnc2)cc1C (stereo unspecified) returned S1P3 antag -3, S1P4 antag -16, EP2 modulator 35, S1P4 ag 2 and PGE2 EP2 inh 12.
`COc1cc(O)c2c(O)c3c(c4c2c1[C@]1(C4)C(C)=CCCC1(C)C)[C@H](O)[C@@]1(O)CC(=O)C(C(N)=O)=C(O)[C@]1(O)C3=O` gave EP2 modulator 28 and PGE2 EP2 inh 51*.
Screening CC(=O)[C@@]1(O)CCC2C3CCC4=CC(=O)CC[C@]4(C)C3CC[C@@]21C (stereo partly specified) returned EP2 modulator 11 and PGE2 EP2 inh 11.
Screening CN1CC(c2ccccn2)C2(SC(=S)N(Cc3ccccc3)C2=O)C12C(=O)Nc1ccccc12 (stereo unspecified) returned S1P4 antag 15, EP2 modulator 25, INS promoter inh -54, S1P4 ag -2 and PGE2 EP2 inh 7.
COC(=O)c1sc(N2C(=O)C(=O)/C(=C(\O)c3ccc(OC)c(C)c3)C2c2cccnc2)nc1C (stereo unspecified) was read as EP2 modulator 8 and PGE2 EP2 inh 53*.
For Cc1nn(CC(=O)NC(C)C)c(=O)c2cc3sccc3n12 the results were EP2 modulator -13.
`Cc1cc(N=Nc2ccccc2)c(NCC(O)C(O)C(O)CO)cc1C` (stereo unspecified) gave S1P3 antag 13, S1P4 antag -10, EP2 modulator -47, INS promoter inh 82*, S1P4 ag 0 and PGE2 EP2 inh 6.
O=c1[nH][nH]c2cc(=O)n(-c3cccc(C(F)(F)F)c3)nc12 was read as S1P3 antag 1, S1P4 antag 3, EP2 modulator 23, INS promoter inh inconclusive, S1P4 ag -1 and PGE2 EP2 inh 9.
Screening O=C(Nc1ccc2nn(-c3ccccc3)nc2c1)c1cccnc1 returned S1P3 antag 26, S1P4 antag -1, EP2 modulator -13, INS promoter inh 43, S1P4 ag 1 and PGE2 EP2 inh 40*.
CCn1nc(C)c(NC(=O)CSc2nnc(-c3ccco3)n2C)c1C was read as S1P3 antag -11, S1P4 antag -10, EP2 modulator -2, INS promoter inh 81*, S1P4 ag 1 and PGE2 EP2 inh 6.
O=C1c2ccc3ccccc3c2C(=O)C1c1nc2ccccc2s1 (stereo unspecified) was read as EP2 modulator 12 and PGE2 EP2 inh 6.
`CC(Sc1nc(-c2ccccc2)nc2c1COC(C)(C)C2)C(=O)N1CCOCC1` (stereo unspecified) gave S1P4 antag -4, EP2 modulator 4, INS promoter inh -25, S1P4 ag -1 and PGE2 EP2 inh 7.
Screening COc1ccccc1C(=O)Nc1nnc(-c2ccco2)s1 returned S1P4 antag -9, EP2 modulator -6, INS promoter inh -45, S1P4 ag -1 and PGE2 EP2 inh 44*.
Screening CCC(c1nnnn1C1CCCCC1)N(Cc1cc2cc(C)ccc2[nH]c1=O)C1CCCC1 (stereo unspecified) returned EP2 modulator 28 and PGE2 EP2 inh 12.
`CCC(C(=O)OCC(=O)Nc1ccc(OC)cc1OC)c1ccccc1` (stereo unspecified) gave S1P3 antag -7, S1P4 antag 2, EP2 modulator -14, S1P4 ag -1 and PGE2 EP2 inh 9.
For Cc1nn(C2CCS(=O)(=O)C2)c(Cl)c1/C=C/C(=O)OCC(=O)Nc1ccccc1OC(F)F (stereo unspecified) the results were S1P4 antag -5, EP2 modulator -20, INS promoter inh 66*, S1P4 ag 0 and PGE2 EP2 inh 14.
`Cc1cc(/C=c2/sc3nc4ccccc4n3c2=O)c(C)n1-c1ccccn1` gave S1P4 antag -14, EP2 modulator -26, INS promoter inh 41, S1P4 ag 25* and PGE2 EP2 inh 13.
Screening O=C(Nc1cccc(NC(=O)c2ccco2)c1)c1ccc(F)cc1 returned EP2 modulator -66 and PGE2 EP2 inh 12.
For COc1ccc(-c2cn[nH]c2N)c(OC)c1 the results were S1P3 antag 0, S1P4 antag -21, EP2 modulator 5, INS promoter inh 84*, S1P4 ag 0 and PGE2 EP2 inh 8.
Screening COc1ccc(Br)cc1/C=C/C(=O)Nc1c(C)cccc1C returned S1P4 antag 95*, EP2 modulator -30, S1P4 ag 1 and PGE2 EP2 inh 10.
COc1ccc(C(=O)Cn2c(NCCO)nc3ccccc32)cc1OC was read as S1P4 antag -28, EP2 modulator -5, INS promoter inh 87* and S1P4 ag 2.
Screening Cc1cccc(-n2c(-c3ccco3)nn(CC(=O)NC3CC3)c2=O)n1 returned EP2 modulator 6.
Screening COc1cc(OC)c(NC(=O)c2ccoc2C)cc1Cl returned S1P3 antag 12, S1P4 antag 3, EP2 modulator -4, INS promoter inh 71*, S1P4 ag -2 and PGE2 EP2 inh 11.
For CCOC(=O)C1=C(C)N(c2ccc(OC)cc2)C(=O)/C1=C\c1ccc(O)c(OCC)c1 the results were S1P3 antag -10, S1P4 antag 15, EP2 modulator 31, S1P4 ag -1 and PGE2 EP2 inh 41*.
Screening Cc1nc2ccccc2nc1N1CCCC1 returned S1P3 antag -7, S1P4 antag 2, EP2 modulator -2, S1P4 ag -1 and PGE2 EP2 inh 4.
`CCOC(=O)c1cnc2ccc(OCC)cc2c1N1CCN(c2ccccc2OC)CC1` gave S1P4 antag -6, EP2 modulator 26, INS promoter inh -66, S1P4 ag -4 and PGE2 EP2 inh 11.
COCCNC(=O)C1CCCN(S(=O)(=O)c2ccc(OC)c(Cl)c2)C1 (stereo unspecified) was read as EP2 modulator -25 and PGE2 EP2 inh 10.
For O=C1NC(=O)/C(=C\c2ccsc2)N1 the results were S1P3 antag -10, S1P4 antag -5, EP2 modulator -13, INS promoter inh 72*, S1P4 ag 0 and PGE2 EP2 inh 4.
Screening Cc1ccc(S(=O)(=O)N2CCC(C(=O)O)(c3ccccc3)CC2)cc1 returned EP2 modulator 19 and PGE2 EP2 inh 43*.
Cc1sc2nc(SCc3ccc(C(=O)O)cc3)n(Cc3ccco3)c(=O)c2c1C was read as S1P3 antag -2, S1P4 antag 13, EP2 modulator 82*, S1P4 ag -1 and PGE2 EP2 inh 6.
